According to PubChem BioAssay (NCATS):
Results filed as inconclusive are left out. Calls of active or inactive are those of the source. Unless noted, the call rests on the fitted dose curve; in most records, active means well fitted curve in the direction sought with a large enough effect; inconclusive means small, poorly fitted or top-dose-only effect, or another doubt; inactive means no such curve, though single readings can be large; an effect the other way counts as inactive or inconclusive.

Key:
[1] = target: Cytochrome P450 1A2 (Homo sapiens) (UniProt P05177); assay: p450-cyp1a2 (AID 410; calls by dose curve; further: potency means the concentration at half of the fitted maximal effect)
Summary of the method: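 Luminescent demethylation readout: Luciferin-ME (100uM, equal to Km) turned over by 20nM CYP1A2 for 60 min at room temperature after NADPH regeneration addition, following 10 min compound preincubation. Normalization used 57 uM furafylline as full inhibition.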

[2] = target: Glucocorticoid receptor (Homo sapiens) (UniProt P04150); assay: GR-GFP Redistribution (AID 450;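 active means compounds whose dose series gives a full or clear partial fitted curve of increased nuclear translocation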; further: potency means the concentration at half of the fitted maximal effect); settings: U2OS GR-GFP nuclear translocation, laser cytometry, 2 h
[3] = target: Glucocorticoid receptor (Homo sapiens) (UniProt P04150); assay: GR-EFC Redistribution (AID 451; calls by dose curve; further: potency means the concentration at half of the fitted maximal effect); settings: CHO-K1 GR-EFC translocation, beta-gal luminescence, 2 h
Summary of the method: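 CHO-K1 cells expressing nuclear EA and GR-ED fragments of b-gal; compounds titrated up to 46 uM final, 2 h at 37 C. GR nuclear translocation read as complemented b-gal luminescence after 1 h RT detection.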

[4] = target: Mitogen-activated protein kinase 10 (Mus musculus) (UniProt Q61831); assay: JNK3 AlphaScreen Assay (AID 530; active means well fitted curve in either direction with a large enough effect, not every such curve was filed as active;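 further: kinase came from lysate of stimulated human HepG2 cells; signal reports phosphorylation of biotinylated GST-cJun 1-79 at Ser73 with 10 µM ATP; on the % scale 0 is the no-effect control and ±100 the full control effect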)
Summary of the method: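 Activity was read by AlphaScreen after JNK3-containing HepG2 lysate (cytokine pre-activated) phosphorylated biotinylated GST-cJun with 10 uM ATP at room temperature. Phospho-Ser73 cJun antibody with Protein-A acceptor beads provided detection.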

[5] = target: 3',5'-cyclic-AMP phosphodiesterase 4B (Homo sapiens) (UniProt Q07343); assay: qHTS Assay for Inhibitors of PDE-IV (AID 607; active means well fitted activation curve with a large enough effect in the main read-out, with a control signal flat, not every such curve was filed as active; further: % of control where 0% means no effect)
Summary of the method: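 ACTOne HEK293 cells carry a modified cAMP-gated CNG channel and express endogenous PDE4; plated 1000 cells/well, compounds up to 22.9 uM final. Membrane-potential dye fluorescence (ex 535/em 590) was read; parental cells received 10 uM forskolin + 100 uM RO 20-1724.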

[6] = target: Ubiquitin carboxyl-terminal hydrolase 1 (Homo sapiens) (UniProt O94782); assay: Inhibitors of USP1/UAF1: Pilot qHTS (AID 504865); further: nearly all actives have a fitted effect of over 35% in size; further: potency means the concentration at half of the fitted maximal effect
Summary of the method: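 In 50mM HEPES pH 7.8 containing 0.5mM EDTA, 1mM TCEP, 0.1 mg/ml BSA and 0.01% Tween-20, 1nM USP1/UAF1 is exposed to compound for 15 min, then Ub-Rho (150nM final) is added and fluorescence is read over time.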

[7] = target: DNA dC->dU-editing enzyme APOBEC-3G (Homo sapiens) (UniProt Q9HC16); assay: qHTS for inhibitors of Vif-A3G interactions: Validation (AID 588379); further: 0% is about no effect
Summary of the method: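 Yellow fluorescence (Ex 488, Em 500-530) of Vif-coexpressing HeLa A3G-eYFP cells, scanned by Acumen cytometer, reports blocked A3G degradation. Cells plated at 700/well overnight at 37 deg C before compound addition, then a further overnight compound incubation at 37 deg C.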

[8] = test system: Zika virus NS2B-NS3 protease; assay: Primary screen GU AMC qHTS for Zika virus inhibitors (AID 1347154);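 further: 0% = no-inhibitor control and -100% = no-enzyme control; nearly all actives have a fitted effect of over 70% in size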
Summary of the method: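 Unlinked Zika NS2B hydrophilic domain–NS3 protease complex at 25 nM in 10 mM Tris-HCl pH 8.0, 0.01% Tween 20, with an AMC peptide substrate. Fluorescence change (340/450 nm) over 15 min at room temperature, normalized to controls, fitted to 4-parameter Hill.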

[9] = AP1 Signaling Pathway (AID 357; active means well fitted curve in either direction with a large enough effect, not every such curve was filed as active;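 further: ME-180 reporter cells stimulated with EGF at its EC50 level; on the % scale 0 is the no-effect control and ±100 the full control effect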); settings: ME-180 AP-1-bla reporter, EGF-induced, beta-lactamase ratio, 5 h; at 38 µM (top of the series)
Summary of the method: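 Titration-series screen for positive or negative modulators of EC50 EGF-induced signaling in ME-180 cells carrying an AP-1-driven beta-lactamase reporter. After 5 hours at 37 degrees Celsius, CCF4 460nm/530nm emission ratio gave %Activity; AC50 values derived.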

[10] = NFAT Signaling Pathway (AID 444; active means well fitted curve in either direction with a large enough effect, not every such curve was filed as active;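 further: carbachol stimulus at about its EC50 of 1 µM final; on the % scale 0 is the no-effect control and ±100 the full control effect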); settings: Jurkat NFAT-bla M1, carbachol, beta-lactamase ratio, 5 h; at 38 µM (top of the series)
Summary of the method: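 Jurkat cells with NFAT-driven β-lactamase reporter and co-expressed M1 receptor, stimulated with carbachol (final 1 uM, ~EC50), compound titration, 5 h at 37 °C. CCF4 loaded 1 h at RT; 460/530 nm ratio gave %activity and AC50.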

[11] = Stat Signaling Pathway (AID 446; active means well fitted curve in either direction with a large enough effect, not every such curve was filed as active;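 further: ME-180 cervical cancer cells given 40 pM IL-6 alongside compound; SIE-controlled beta-lactamase reporter measured as 460/530 nm FRET emission ratio; on the % scale 0 is the no-effect control and ±100 the full control effect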); settings: ME-180 (cervical carcinoma) SIE beta-lactamase reporter, IL-6 stimulated, 5 h; at 38 µM (top of the series)
Summary of the method: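 Compound effects on IL-6-induced STAT reporter activity were measured in ME-180 cells. After overnight culture, cells were co-treated with 40 pM IL-6 for 5 hrs before beta-lactamase substrate loading at room temperature.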

[12] = target: Guanine nucleotide-binding protein G(i) subunit alpha-1 (Homo sapiens) (UniProt P63096); assay: qHTS Assay for Inhibitors of RGS12 GoLoco Motif Activity (Green Fluorophore) (AID 879);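 further: 0% = labeled peptide with Gαi1 and full inhibition = labeled peptide alone without protein; negative values mean loss of peptide binding seen as reduced polarization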
Summary of the method: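 A drop in FITC polarization marked displacement of the FITC-tagged RGS12 GoLoco peptide (10 nM) from Gαi1 (50 nM). Compounds were incubated 10 min at room temperature in Tris pH 7.5 buffer containing 150 mM NaCl, 0.1 mM GDP and 0.05% NP40; unlabeled peptide titration served as control.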

[13] = target: Pyruvate kinase (Leishmania mexicana) (UniProt Q27686); assay: qHTS Validation Assay for Inhibitors of Leishmania Mexicana Pyruvate Kinase (AID 945);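 further: 0% = DMSO only neutral control wells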
Summary of the method: (§1)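 Pyruvate kinase activity of E451W LmPYK (0.2 nM) was followed as ATP output after 1 h at room temperature with 0.5 mM PEP and 0.1 mM ADP, detected by PKLight luminescence.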

[14] = target: Pyruvate kinase PKM (Homo sapiens) (UniProt P14618); assay: qHTS Assay for Activators of Human Muscle Pyruvate Kinase (AID 954; active means well fitted curve in the direction sought with a large enough effect, not every such curve was filed as active;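 further: 0% = uninhibited enzyme and -100% = no enzyme or full thiadiazolimine inhibition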)
Summary of the method: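 A coupled luminescent readout tracked ATP made from ADP by purified PKM2. Final conditions included 0.1 nM enzyme, PEP and ADP at 0.5 and 0.1 mM, pH 7.2 imidazole buffer with BSA, and a one-hour room-temperature reaction.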

[15] = target: Alpha-galactosidase A (Homo sapiens) (UniProt P06280); assay: Counterscreen for Glucocerebrosidase Inhibitors: qHTS Assay for Human alpha-Galactosidase at pH 4.5 (AID 992); further: 0% is about no effect
Summary of the method: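 Citrate buffer pH 4.5, Tween-20 0.005%. Enzyme 2 nM, substrate 80 uM, 20 min RT. Stop pH 10. Fluorescence Ex 365/Em 440. AC50 by Hill fit.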

[16] = target: alpha-glucosidase (Oryza sativa, rice) (UniProt Q653V4); assay: Counterscreen for Glucocerebrosidase Inhibitors: qHTS Assay for Rice alpha-Glucosidase at pH 5.0 (AID 997);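 further: 0% = full activity with enzyme and -100% = basal without enzyme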
Summary of the method: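 Endpoint fluorogenic assay at pH 5.0: compounds (0.7 nM to 77 uM) titrated against 4 nM rice enzyme and 400 uM 4-MU-alpha-glucoside for 20 min at room temperature; NaOH/glycine stop, read ex 365/em 440 nm, Hill-fitted AC50.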

[17] = target: Cytochrome P450 3A4 (Homo sapiens) (UniProt P08684); assay: qHTS Assay for Activators of Cytochrome P450 3A4 (AID 885); further: nearly all actives have a fitted effect of over 65% in size
Summary of the method: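 CYP3A4 activity: Luciferin-PPXE O-dealkylation, 25uM substrate, 200mM KPO4, RT throughout. Read-out is luciferase luminescence; higher values reflect activation.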

[18] = target: Muscarinic acetylcholine receptor M1 (Rattus norvegicus) (UniProt P08482); assay: qHTS Assay for Antagonists of Acetylcholine Muscarinic M1 Receptor: Kinetic Measurement of Intracellular Calcium Response (AID 943);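 further: Fluo-4 calcium signal as peak divided by basal fluorescence over 4 min; nearly all actives have a fitted effect of over 75% in size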
Summary of the method: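 Antagonism measured as reduction of carbachol-evoked (EC80, 100 nM final) calcium flux in rat M1-CHO cells after 10 min compound exposure. Fluo-4 signal read kinetically; ratio of maximal to basal fluorescence.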

[19] = target: Pyruvate kinase PKM (Homo sapiens) (UniProt P14618); assay: qHTS Assay for Inhibitors of Human Muscle Pyruvate Kinase (AID 958); settings: purified human PKM enzyme activity
Summary of the method: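 Human PKM2 activity is measured as ATP generation, detected by luciferase-coupled luminescence. The enzyme (0.1 nM) acts on 0.5 mM PEP and 0.1 mM ADP for 1 h at ambient temperature; data are normalized to uninhibited and full-inhibition wells.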

[20] = target: Pyruvate kinase (Leishmania mexicana) (UniProt Q27686); assay: qHTS Validation Assay for Activators of Leishmania Mexicana Pyruvate Kinase (AID 959)
Summary of the method: as §1

Sequence of Cytochrome P450 1A2 (Homo sapiens) (P05177 whole entry, looked up): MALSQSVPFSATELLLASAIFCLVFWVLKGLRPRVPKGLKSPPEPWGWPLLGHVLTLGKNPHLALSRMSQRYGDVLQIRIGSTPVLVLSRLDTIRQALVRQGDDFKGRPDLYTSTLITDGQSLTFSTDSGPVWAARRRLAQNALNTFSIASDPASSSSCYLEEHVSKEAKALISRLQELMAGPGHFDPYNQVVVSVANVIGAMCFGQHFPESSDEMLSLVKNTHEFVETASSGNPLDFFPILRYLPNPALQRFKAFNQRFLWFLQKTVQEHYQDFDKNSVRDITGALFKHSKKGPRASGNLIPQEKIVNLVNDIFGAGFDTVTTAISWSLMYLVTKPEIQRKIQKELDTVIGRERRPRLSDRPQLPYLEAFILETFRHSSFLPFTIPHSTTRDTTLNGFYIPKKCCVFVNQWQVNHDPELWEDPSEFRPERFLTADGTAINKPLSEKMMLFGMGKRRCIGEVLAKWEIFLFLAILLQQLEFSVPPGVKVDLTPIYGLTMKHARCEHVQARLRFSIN
Sequence of Pyruvate kinase PKM (Homo sapiens) (P14618 whole entry, looked up): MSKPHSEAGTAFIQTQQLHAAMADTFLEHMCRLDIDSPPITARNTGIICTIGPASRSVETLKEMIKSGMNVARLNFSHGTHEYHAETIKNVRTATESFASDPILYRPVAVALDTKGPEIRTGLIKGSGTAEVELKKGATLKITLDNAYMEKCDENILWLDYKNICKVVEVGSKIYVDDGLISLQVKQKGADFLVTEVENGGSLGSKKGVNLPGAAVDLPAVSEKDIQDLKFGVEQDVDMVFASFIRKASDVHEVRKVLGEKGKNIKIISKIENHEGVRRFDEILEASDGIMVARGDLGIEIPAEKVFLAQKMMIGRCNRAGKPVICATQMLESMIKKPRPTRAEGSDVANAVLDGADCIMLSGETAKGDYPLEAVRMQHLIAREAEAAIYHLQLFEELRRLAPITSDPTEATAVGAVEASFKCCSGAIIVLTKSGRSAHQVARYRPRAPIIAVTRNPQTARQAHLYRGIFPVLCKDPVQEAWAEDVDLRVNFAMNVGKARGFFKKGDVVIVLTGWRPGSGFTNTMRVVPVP
Sequence of DNA dC->dU-editing enzyme APOBEC-3G (Homo sapiens) (Q9HC16 whole entry, looked up): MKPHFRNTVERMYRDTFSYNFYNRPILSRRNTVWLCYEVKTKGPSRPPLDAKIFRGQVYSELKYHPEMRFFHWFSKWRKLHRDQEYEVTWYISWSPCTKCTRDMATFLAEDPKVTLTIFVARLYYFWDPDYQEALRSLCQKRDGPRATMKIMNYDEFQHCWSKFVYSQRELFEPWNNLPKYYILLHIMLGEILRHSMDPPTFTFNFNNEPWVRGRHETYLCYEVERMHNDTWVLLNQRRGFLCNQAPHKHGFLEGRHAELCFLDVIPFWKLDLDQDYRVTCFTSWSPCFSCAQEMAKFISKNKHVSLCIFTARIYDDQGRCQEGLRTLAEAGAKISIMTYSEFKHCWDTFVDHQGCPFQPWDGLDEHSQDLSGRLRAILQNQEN
Sequence of Glucocorticoid receptor (Homo sapiens) (P04150 whole entry, looked up, the tested form may be a part): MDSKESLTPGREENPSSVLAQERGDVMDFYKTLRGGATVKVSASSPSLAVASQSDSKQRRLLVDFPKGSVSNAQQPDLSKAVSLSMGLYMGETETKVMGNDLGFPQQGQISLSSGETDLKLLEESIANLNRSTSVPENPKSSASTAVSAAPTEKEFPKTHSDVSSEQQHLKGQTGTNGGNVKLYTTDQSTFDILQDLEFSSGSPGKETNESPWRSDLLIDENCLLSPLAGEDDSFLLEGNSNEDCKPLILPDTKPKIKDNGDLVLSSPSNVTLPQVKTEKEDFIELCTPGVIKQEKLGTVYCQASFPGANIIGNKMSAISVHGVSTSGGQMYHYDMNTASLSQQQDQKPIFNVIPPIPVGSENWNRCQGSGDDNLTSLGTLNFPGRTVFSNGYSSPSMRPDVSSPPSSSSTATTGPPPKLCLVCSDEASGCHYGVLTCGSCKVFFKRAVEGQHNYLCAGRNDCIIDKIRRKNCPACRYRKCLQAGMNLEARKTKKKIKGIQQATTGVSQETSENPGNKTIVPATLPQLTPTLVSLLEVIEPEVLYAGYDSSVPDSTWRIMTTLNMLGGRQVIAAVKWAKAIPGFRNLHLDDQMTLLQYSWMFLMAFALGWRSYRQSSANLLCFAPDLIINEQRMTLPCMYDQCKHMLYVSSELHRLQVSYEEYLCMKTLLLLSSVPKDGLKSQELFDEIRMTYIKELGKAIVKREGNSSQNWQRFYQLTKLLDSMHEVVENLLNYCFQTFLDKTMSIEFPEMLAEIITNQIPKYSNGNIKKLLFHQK
Sequence of 3',5'-cyclic-AMP phosphodiesterase 4B (Homo sapiens) (Q07343 whole entry, looked up): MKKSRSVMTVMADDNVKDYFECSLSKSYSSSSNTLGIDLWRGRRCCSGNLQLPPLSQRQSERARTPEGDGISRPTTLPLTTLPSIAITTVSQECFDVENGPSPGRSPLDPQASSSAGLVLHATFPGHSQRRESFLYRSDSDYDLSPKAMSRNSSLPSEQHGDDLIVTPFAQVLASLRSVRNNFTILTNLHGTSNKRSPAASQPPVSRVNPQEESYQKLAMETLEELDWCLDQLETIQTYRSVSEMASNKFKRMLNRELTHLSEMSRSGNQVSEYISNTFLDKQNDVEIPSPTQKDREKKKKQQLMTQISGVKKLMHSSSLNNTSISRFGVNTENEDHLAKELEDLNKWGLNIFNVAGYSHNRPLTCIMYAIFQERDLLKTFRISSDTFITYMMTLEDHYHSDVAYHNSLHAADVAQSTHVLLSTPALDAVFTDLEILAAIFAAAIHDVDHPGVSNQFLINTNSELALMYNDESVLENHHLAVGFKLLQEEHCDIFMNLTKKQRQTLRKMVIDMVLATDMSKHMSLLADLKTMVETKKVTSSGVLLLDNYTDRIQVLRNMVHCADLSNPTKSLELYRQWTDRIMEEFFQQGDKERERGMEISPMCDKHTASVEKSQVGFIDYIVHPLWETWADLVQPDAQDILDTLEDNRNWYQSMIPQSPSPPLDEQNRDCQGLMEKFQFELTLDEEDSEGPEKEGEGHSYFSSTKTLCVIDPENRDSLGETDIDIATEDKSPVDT
Sequence of Ubiquitin carboxyl-terminal hydrolase 1 (Homo sapiens) (O94782 whole entry, looked up): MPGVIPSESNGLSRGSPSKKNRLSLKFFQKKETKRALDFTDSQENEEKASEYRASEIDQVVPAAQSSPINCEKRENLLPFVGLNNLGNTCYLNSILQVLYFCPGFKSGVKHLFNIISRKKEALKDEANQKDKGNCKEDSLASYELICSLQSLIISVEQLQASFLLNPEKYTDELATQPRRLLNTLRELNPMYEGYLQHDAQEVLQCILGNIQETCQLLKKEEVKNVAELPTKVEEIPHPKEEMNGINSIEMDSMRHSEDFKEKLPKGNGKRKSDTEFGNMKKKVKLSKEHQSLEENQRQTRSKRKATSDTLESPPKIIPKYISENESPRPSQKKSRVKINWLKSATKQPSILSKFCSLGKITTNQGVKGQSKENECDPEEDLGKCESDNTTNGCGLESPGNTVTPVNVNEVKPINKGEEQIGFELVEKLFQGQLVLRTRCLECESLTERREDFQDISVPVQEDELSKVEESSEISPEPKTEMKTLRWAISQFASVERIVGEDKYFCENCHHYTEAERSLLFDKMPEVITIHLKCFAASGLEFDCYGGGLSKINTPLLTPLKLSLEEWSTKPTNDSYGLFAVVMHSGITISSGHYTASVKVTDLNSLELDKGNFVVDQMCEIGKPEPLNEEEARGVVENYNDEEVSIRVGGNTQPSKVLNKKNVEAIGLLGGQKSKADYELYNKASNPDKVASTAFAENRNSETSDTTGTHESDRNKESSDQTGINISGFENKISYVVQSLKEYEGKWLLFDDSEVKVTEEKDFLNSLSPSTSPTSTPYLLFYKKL
Sequence of Alpha-galactosidase A (Homo sapiens) (P06280 whole entry, looked up): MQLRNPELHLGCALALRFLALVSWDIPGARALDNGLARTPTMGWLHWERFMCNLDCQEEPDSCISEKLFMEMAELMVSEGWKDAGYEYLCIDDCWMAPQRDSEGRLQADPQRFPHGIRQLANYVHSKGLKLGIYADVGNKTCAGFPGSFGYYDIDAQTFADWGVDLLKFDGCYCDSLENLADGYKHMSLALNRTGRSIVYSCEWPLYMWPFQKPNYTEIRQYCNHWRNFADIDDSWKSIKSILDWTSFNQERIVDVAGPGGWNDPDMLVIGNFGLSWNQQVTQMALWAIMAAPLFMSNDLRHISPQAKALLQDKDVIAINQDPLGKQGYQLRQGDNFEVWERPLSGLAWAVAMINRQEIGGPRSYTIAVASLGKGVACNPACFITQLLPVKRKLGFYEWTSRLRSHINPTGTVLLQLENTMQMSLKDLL
Sequence of Guanine nucleotide-binding protein G(i) subunit alpha-1 (Homo sapiens) (P63096 whole entry, looked up): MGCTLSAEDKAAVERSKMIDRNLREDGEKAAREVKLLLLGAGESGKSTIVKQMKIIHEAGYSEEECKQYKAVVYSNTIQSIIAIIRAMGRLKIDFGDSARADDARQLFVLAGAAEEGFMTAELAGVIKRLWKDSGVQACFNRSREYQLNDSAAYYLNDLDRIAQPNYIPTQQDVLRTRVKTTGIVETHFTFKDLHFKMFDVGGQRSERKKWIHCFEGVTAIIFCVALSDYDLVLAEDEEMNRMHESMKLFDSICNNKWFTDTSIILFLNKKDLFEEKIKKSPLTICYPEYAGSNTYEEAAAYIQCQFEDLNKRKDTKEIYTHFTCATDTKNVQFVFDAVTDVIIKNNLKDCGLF
Sequence of Pyruvate kinase (Leishmania mexicana) (Q27686 2-499 E452W): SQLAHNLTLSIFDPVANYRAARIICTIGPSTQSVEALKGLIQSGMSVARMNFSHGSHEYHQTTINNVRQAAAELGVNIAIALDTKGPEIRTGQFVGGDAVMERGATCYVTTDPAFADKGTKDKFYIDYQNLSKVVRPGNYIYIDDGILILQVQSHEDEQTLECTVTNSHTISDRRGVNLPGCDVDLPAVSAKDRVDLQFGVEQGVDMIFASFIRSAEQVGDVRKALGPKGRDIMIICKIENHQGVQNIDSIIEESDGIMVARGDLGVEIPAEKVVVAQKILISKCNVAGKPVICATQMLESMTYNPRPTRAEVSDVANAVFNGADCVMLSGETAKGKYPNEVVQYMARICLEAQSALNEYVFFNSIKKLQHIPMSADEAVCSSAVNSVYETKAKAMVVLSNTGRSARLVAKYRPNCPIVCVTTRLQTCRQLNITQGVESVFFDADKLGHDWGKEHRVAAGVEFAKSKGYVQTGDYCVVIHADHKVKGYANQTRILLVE

OC[C@H]1O[C@H](n2cnc3c(NC4CCCC4)nc(Cl)nc32)[C@@H](O)[C@@H]1O
active: Potency [1] 39.8 µM
inactive: Potency [2] > 46 µM | Potency [3] > 46 µM | Potency [4] | Potency [5] | Potency [6] | Potency [7] | Potency [8]

Cc1c[nH]c(=O)n(CCCN2CCN(c3ccccc3OCC(F)(F)F)CC2)c1=O
inactive: Potency [2] > 46 µM | Potency [3] > 46 µM | Potency [4] | Potency [5] | Potency [6] | Potency [7] | Potency [8]

O=C(O)COc1cccc(-c2ocnc2-c2nc(-c3ccccc3)c(-c3ccccc3)o2)c1
active: Potency [6] 39.8 µM
inactive: Potency [2] > 46 µM | Potency [3] > 46 µM | Potency [4] | Potency [5] | Potency [7] | Potency [8]

O=C(NC[C@H]1CCCCN1)c1cc(OCC(F)(F)F)ccc1OCC(F)(F)F
inactive: activity change, negative = inhibition [9] 4.16% | activity change, negative = inhibition [10] -11% | activity, negative = inhibition [11] -13.8% | Potency [4] | Potency [5] | outcome [12] | Potency [13] | outcome [14] | outcome [15] | outcome [16] | Potency [7] | Potency [8]

Clc1cccc(C=NC=Nc2cccc(Cl)c2)c1
inactive: Potency [2] > 46 µM | Potency [3] > 46 µM | Potency [6] | Potency [7] | Potency [8]
active: Potency [1] 0.631 µM

Fc1cccc(/C=N\N=C/c2cccc(F)c2)c1
active: Potency [1] 0.2 µM | Potency [19] 2.51 µM
inactive: Potency [3] > 46 µM | Potency [4] | Potency [5] | outcome [12] | Potency [17] | Potency [18] | outcome [14] | Potency [20] | outcome [15] | outcome [16] | Potency [6] | Potency [7] | Potency [8]
